Structures are written as SMILES. Where “and” joins values, the source holds several entries; their conditions need not be identical. Equal values may be shown once. Inconclusive results are not listed. A number with no mark means an inactive call. Calls of active or inactive are those of the source. Calls follow the shape of the dose curve; as a rule, active = well fitted inhibition curve with a large enough effect; inconclusive = small, poorly fitted or top-dose-only effect; inactive = flat fitted curve, though single readings scatter. Where a SMILES comes first, the peptide text is derived from it. Bridges are numbered along the chain shown (N, C = ends). [ ]: non-standard residue; d: D form. The star is where a group is joined. ξ: configuration not given here. d(aThr) = C[C@@H](O)[C@@H](N)C(=O)O; ξThr(3R) = C[C@@H](O)C(N)C(=O)O; X3 = CC[C@@H](C)CCCCC(=O)*; dDab = NCC[C@@H](N)C(=O)O
% is scaled to controls: 0 for no effect and ±100 for the full control effect; potency is read from the fitted curve at half-maximal effect.

In the test the test system is KB-3-1. Briefly: Cytotoxic Profiling of Annotated Libraries Using Quantitative High-Throughput Screening (AID 1296008). Also: nearly all actives have a fitted effect of over 60% in size. Conditions: Five cell lines viability, CellTiter-Glo ATP luminescence, 48-72 h; max response: hits give low values. In short, it runs like this: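 Cytotoxicity was measured as CellTiter-Glo ATP luminescence, read after 10 min at room temperature. Compound treatment of the cells lasted 48 or 72 hr at 37 degrees Celsius in a qHTS format.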
In general terms: In ATP-based viability assays light output follows the ATP content of the culture.
For the compound `Cc1ccccn1`, the max response was -6.48%.

Turning to `CC(CCc1ccc(O)cc1)NCC(O)c1ccc(O)cc1` (stereo unspecified), the max response was 9.04%.

Turning to `CCCCCCCCCC(=O)NO`, the max response is -3.47% and -15%. Take `CCOC(C)OCC`: the max response is -6.86%. On the same count and under the same terms, with `O=C(O)c1ccc(OCCn2ccnc2)cc1` the figure was 6.76%; with `CN(C)C=Nc1c(I)cc(I)c(CCC(=O)O)c1I`, 0.601%; with `Cc1ccc(C(C)(C)c2ccc(C)cc2)cc1`, -2.63%. Take `O=P(O)(O)OP(=O)(O)OP(=O)(O)O`: the max response was -3.72%.

As to `NS(=O)(=O)c1cc2c(cc1Cl)NC(Cc1ccccc1)NS2(=O)=O` (stereo unspecified), the max response is -0.731%.

For the compound `CC(C)CCCCCCc1ccc(O)cc1`, the max response was -10.4%. As to `O=C(O)CCC/C=C\C[C@@H]1[C@@H](/C=C/[C@@H](O)COc2cccc(Cl)c2)[C@H](O)C[C@@H]1O`, the max response is -2.7%. Still for that read-out and setting: with `O=C(O)CCCC/C=C(\c1ccccc1)c1cccnc1` the figure was -9.78%.

For `CCSc1ccc2c(c1)N(CCCN1CCN(C)CC1)c1ccccc1S2`, the max response is -2.13%. Take `COC1=C(OC)C(=O)C(C/C=C(\C)CC/C=C(\C)CC/C=C(\C)CC/C=C(\C)CC/C=C(\C)CC/C=C(\C)CC/C=C(\C)CC/C=C(\C)CC/C=C(\C)CCC=C(C)C)=C(C)C1=O`: the max response is -15.4%.

Turning to `O=C(NNCS(=O)(=O)O)c1ccncc1`, the max response is -1.07%.

Turning to `CC(C)(C)NCC(O)c1ccc(O)c(CO)n1` (stereo unspecified), the max response is -3.71%. Take `CC[C@@H](C)CCCCC(=O)N[C@H](CCN)C(=O)N[C@@H](C(=O)N[C@H](CCN)C(=O)N[C@@H]1CCNC(=O)C([C@@H](C)O)NC(=O)[C@@H](CCN)NC(=O)[C@@H](CCN)NC(=O)[C@@H](CC(C)C)NC(=O)[C@@H](Cc2ccccc2)NC(=O)[C@@H](CCN)NC1=O)[C@@H](C)O` (stereo partly drawn) (X3-[dDab][d(aThr)][dDab][dDab][dDab][dF][dL][dDab][dDab][ξThr(3R)]; lactam 4-C): the max response is 15.7%. Turning to `O=C(O)Cc1nn(Cc2ccc(Br)cc2F)c(=O)c2ccccc12`, the max response was 1.97%. As for `CC(C)C[C@H](NC(=O)[C@@H](Cc1c[nH]c2ccccc12)NC(=O)[C@H](Cc1ccc(O)cc1)NC(=O)[C@H](CO)NC(=O)[C@H](Cc1c[nH]c2ccccc12)NC(=O)[C@H](Cc1cnc[nH]1)NC(=O)[C@@H]1CCC(=O)N1)C(=O)N[C@@H](CCCN=C(N)N)C(=O)N1CCC[C@@H]1C(=O)NCC(N)=O`, the max response is 0.539%. Same read-out and setting: with `CC[C@@H](C)[C@H](N)C(=O)O` the figure was -7.63%; with `CC(C)c1nc(N(C)S(C)(=O)=O)nc(-c2ccc(F)cc2)c1/C=C/C(O)CC(O)CC(=O)O` (stereo unspecified), 0.926%.

On to `CCOc1ccc(NC(=S)Nc2ccc(OCC)cc2)cc1`, for which the max response is 43.1%. Take `NC[C@@H]1O[C@H](O[C@H]2[C@@H](O)[C@H](O[C@@H]3[C@@H](O)[C@H](N)C[C@H](N)[C@H]3O[C@H]3O[C@H](CO)[C@@H](O)[C@H](O)[C@H]3N)O[C@@H]2CO)[C@H](N)[C@@H](O)[C@@H]1O`: the max response is 5.13%. The same measure, in the same setting: for `C[C@@H]1O[C@@H](OC[C@H]2O[C@@H](Oc3c(-c4ccc(OCCO)c(OCCO)c4)oc4cc(OCCO)cc(O)c4c3=O)[C@H](O)[C@@H](O)[C@@H]2O)[C@H](O)[C@H](O)[C@H]1O` the value was -2.8%; for `NC(=O)OC[C@@H]1[C@H](NC(=O)/C(=N\OCC(=O)O)c2csc(N)n2)C(=O)N1S(=O)(=O)O`, -1.39%. The same measure, in the same setting: for `C=CC1=C(C(=O)O)N2C(=O)[C@@H](NC(=O)/C(=N/OCC(=O)O)c3csc(N)n3)[C@H]2SC1` (stereo in doubt) the value was -4.79%; for `CCOC(=O)Cc1ccc(-c2ccccc2)cc1`, 6.55%.

`Cn1c(=O)c2c(ncn2CCOC(=O)C(C)(C)Oc2ccc(Cl)cc2)n(C)c1=O`: the max response is -10.9%. Consider `Cc1cc(-c2ccc(N=Nc3c(S(=O)(=O)O)cc4cc(S(=O)(=O)O)cc(N)c4c3O)c(C)c2)ccc1N=Nc1c(S(=O)(=O)O)cc2cc(S(=O)(=O)O)cc(N)c2c1O`, for which the Potency is 9.2 µM (active). Turning to `CC/C=C\C/C=C\C/C=C\CCCCCCCC(=O)O`, the max response is -1.86%. On the same count and under the same terms, with `CCCCC[C@H](O)/C=C/[C@@H]1[C@H]2C/C(=C/CCCC(=O)O)O[C@H]2C[C@H]1O` the figure was 11.9%.

The values above are taken from PubChem BioAssay (NCATS).
